Data on 11 compounds can be found in PubChem BioAssay.

Assay [1] addresses (Lyso)-N-acylphosphatidylethanolamine lipase (Mus musculus) (UniProt Q8VD66). Briefly: mouse ABHD4 hydrolase blockers, triplicate – biochemical, fluorescence polarization, confirmation (AID 720658;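 active = mean inhibition across replicates above the hit cutoff set in the primary screen, cut at about 30% in these data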;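 note: 0% = wild-type ABHD4 with DMSO and 100% = catalytically dead S159A mutant with DMSO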). The conditions noted are these: purified mABHD4, FP-Rh probe fluorescence polarization; at 8.92 µM; hits give high values. A general note: Fluorescence polarisation rises when a labelled molecule tumbles more slowly, as on binding a larger partner.

Assay [2] deals with HIV-1 integrase (multimerization). Nature of the assay: stimulation of HIV-1 integrase oligomerization – biochemical, TR-FRET, counter-screen for LEDGF/p75 integration inhibitor project (AID 1053131; in the data active = activation above about 8.9%). The conditions noted are these: TR-FRET HIV-1 integrase multimerization, at 7.7 µM, hits give high values. (In general: TR-FRET usually uses a lanthanide donor and a delayed reading to cut background.)

Assay [3] can be described thus: compounds disturbing TR-FRET signal readout – biochemical, HIV-1 IN multimerization, artefact control for LEDGF/p75-dependent integration inhibitor project, confirmation (AID 1053135).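 Note: 0% = integrase with antibodies and DMSO and 100% = antibodies without integrase.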 The conditions noted are these: TR-FRET optical interference counterscreen, at 7.7 µM, hits give high values.
Assay [4] has as its system HIV-1 integrase / human LEDGF/p75 complex. Nature of the assay: blockers of LEDGF/p75-dependent integrase activity – biochemical, TR-FRET, confirmation (AID 1053136; in the data active = inhibition above about 14%). The conditions noted are these: TR-FRET LEDGF/p75-dependent HIV-1 integration, at 3.7 µM, hits give high values.
The target in assay [5] is Nuclear receptor coactivator 1 (Homo sapiens) (UniProt Q15788). Nature of the assay: NCOA1 GAL4-fusion reporter inhibition – cell-based, luminescence, quadruplicate, confirmation (AID 588820;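 active = mean inhibition above 46.68%, the untreated control wells mean plus 3 SD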;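 note: 0% = DMSO wells and 100% = gossypol 36 µM treated wells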). The conditions noted are these: HEK293 GAL4-SRC1 luciferase reporter, at 3.6 µM, hits give high values. A general note: In a reporter assay the amount or activity of a reporter protein is the signal.

The nature of assay [6]: repression of VP16-driven luciferase reporter – cell-based, luminescence, high throughput, counter-screen for SRC1 inhibitor project (AID 588824; in the data active = inhibition above about 25%). The conditions noted are these: cell-based VP16 transactivation luciferase luminescence; at 3.6 µM; hits give high values.
A short description of assay [7]: StAR promoter reporter inhibitors, counter-screen for LRH-1 inverse agonist project, cell-based, luminescence, high throughput (AID 651611; in the data active = inhibition above about 28%). The conditions noted are these: StAR promoter luciferase reporter counterscreen, at 3.6 µM, hits give high values.
For assay [8], the target named is Nuclear receptor subfamily 5 group A member 2 (Homo sapiens) (UniProt O00482). Briefly: NR5A2 activity suppression in reporter cells – cell-based, luminescence, confirmation (AID 651613; in the data active = inhibition above about 42%;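 note: HEK293T cells co-transfected with LRH-1 and StAR promoter luciferase reporter; 0% = vehicle wells and 100% = parental cells lacking receptor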). The conditions noted are these: cell-based LRH-1 luciferase reporter, inverse agonism; at 3.6 µM; hits give high values.
For assay [9], the target named is Steroidogenic factor 1 (Homo sapiens) (UniProt Q13285). Briefly: inverse agonism at SF1 nuclear receptor – cell-based, luminescence, high throughput, counter-screen for LRH-1 inverse agonist project (AID 651614; in the data active = inhibition above about 44%;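 note: cells cotransfected with StAR promoter reporter and SF1 expression vector; 0% = vehicle on cells with receptor and 100% = vehicle on cells lacking receptor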). The conditions noted are these: cell-based SF1 luciferase reporter, at 3.6 µM, hits give high values.
Assay [10] is described as follows: compounds suppressing VP16-driven luciferase signal – cell-based, luminescence, high throughput, counter-screen for LRH-1 inverse agonist project (AID 651615; in the data active = inhibition above about 33%). The conditions noted are these: Gal4-VP16 luciferase reporter cells, at 3.6 µM, hits give high values.
A short description of assay [11]: reduced OD of V66 E. coli with T4 gene 2 phage – absorbance, RecBCD inhibitor project, confirmation (AID 651982;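 active = mean inhibition over triplicates exceeding the hit threshold derived in the original primary screen, cut at about 11% in these data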). The conditions noted are these: E. coli V66 + T4 2- phage, growth OD; at 11.9 µM; hits give high values.
Assay [12] in a line: bacterial growth inhibition – absorbance, high throughput, counter-screen for RecBCD inhibitor project (AID 651983; in the data active = inhibition above about 20%;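 note: E. coli strain V66 grown with compound alone and no phage infection; 0% = bacteria with DMSO vehicle only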). The conditions noted are these: E. coli viability, absorbance (OD) growth; at 11.9 µM; hits give high values.
The nature of assay [13]: reduced optical density, T4-challenged addAB+ bacteria – absorbance, E. coli V3065, T4 phage, counter-screen for RecBCD inhibitor project, confirmation (AID 651984;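 active = mean inhibition above the solvent-only control wells' mean plus 3 SD, cut at about 22% in these data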;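 note: higher means less bacterial growth from phage killing when AddAB is blocked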). The conditions noted are these: E. coli expressing H. pylori AddAB + T4 phage, OD growth; at 11.9 µM; hits give high values; gene 2 mutant T4, recBCD-deleted host.
The nature of assay [14]: BSA probe fluorescence interference – biochemical, TAMRA-labeled BSA, counter-screen for TCR-CD3 interaction inhibitor project (AID 652035; in the data active = inhibition above about 23%;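 note: 0% = buffer low control and 100% = reference high control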). The conditions noted are these: TAMRA-labeled BSA probe fluorescence counterscreen; at 9.4 µM; hits give high values.
Assay [15] concerns T-cell receptor (TCR)-CD3 interaction, human. Nature of the assay: blockers of TCR binding to CD3 – biochemical, fluorescence, TAMRA-labeled TCR probe, confirmation (AID 652036; in the data active = inhibition above about 19%). The conditions noted are these: TAMRA-labeled TCR probe fluorescence binding assay; at 9.4 µM; hits give high values.
Assay [16] in a line: potentiators of IFN-gamma STAT1 reporter activity – cell-based, HTS, luciferase reporter, confirmation (AID 1262;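 active = activation above a set limit carried over from the earlier primary STAT1 screen, cut at about 140% in these data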;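 note: simple ratio to median IFN-gamma plus DMSO wells so 0% means no light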). The conditions noted are these: NIH 3T3 STAT1-luciferase reporter, IFN-gamma potentiation, luminescence; at 5.7 µM; hits give high values; 100% = IFN-gamma EC80 alone, no compound.
Assay [17] is described as follows: enhancement of NF-kB transcriptional signalling – cell-based, HEK293T, luciferase luminescence, TNF-alpha, counter-screen for STAT1 activator project (AID 1306;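 active = activation above the mean of solvent-only control wells plus 3 SD, set per campaign, cut at about 130% in these data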;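 note: TNF-alpha given at a submaximal dose yielding about 80% of full reporter signal; values are well signal over median control so 100% means no change and 0% no light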). The conditions noted are these: HEK293T NF-kB luciferase reporter, TNF-alpha stimulated, at 5.7 µM, hits give high values, 100% = TNF-alpha with vehicle only.
Assay [18] concerns the target Signal transducer and activator of transcription 3 (Homo sapiens) (UniProt P40763). Nature of the assay: enhancers of IL-6 STAT3 transcription – U3A cells, luciferase, luminescence, counter-screen for STAT1 activator project, confirmation (AID 1316;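 active = activation above the solvent-only control well mean plus 3 SD, set per plate batch, cut at about 110% in these data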;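 note: 0% = no luminescence and 100% = median IL-6 plus DMSO wells; higher means more STAT3 reporter activation so hits are non-selective activators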). The conditions noted are these: U3A cells STAT3-luciferase reporter, IL-6, luminescence; at 5.7 µM; hits give high values; 100 = IL-6 alone, no compound effect; cells lack STAT1.

Assay [19] concerns TLR4-MyD88 interaction (human), BLA complementation. Nature of the assay: disruptors of TLR4 binding to MyD88 – cell-based, HeLa CL3-4, BLA complementation, FRET ratio, confirmation (AID 941;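 active = mean inhibition across three repeat runs above about 25% carried over from the earlier screen, limit read from the data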;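 note: plate controls were DMSO only for no effect and clavulanic acid blocking BLA at full dose for full effect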). The conditions noted are these: CCF4 FRET ratio, at 8.4 µM, hits give high values.
Assay [20] is described as follows: BLA reporter interference in HeLa cells – cell-based, full-length BLA, CCF4 FRET ratio, artefact control for TLR4-MyD88 binding inhibitor project, confirmation (AID 1237;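 active = mean inhibition over three repeats above about 26% taken from the earlier screen, limit read from the data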;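 note: HeLa cells stably expressing beta-lactamase reporter as counterscreen for TLR4-MyD88 inhibitors; 0% = DMSO and 100% = clavulanic acid full inhibition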). The conditions noted are these: at 8.4 µM, hits give high values.
In assay [21] the target is Toll-like receptor 9 (Homo sapiens) (UniProt Q9NR96). Briefly: disruptors of TLR9 binding to MyD88 – cell-based, CHO, BLA complementation, fluorescence, triplicate, confirmation (AID 540250;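 active = mean inhibition across three repeats above about 21% taken from the earlier screen, limit read from the data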;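 note: blue over green emission ratio reports constitutive TLR9 MyD88 association via BLA complementation; 0% = DMSO vehicle wells and 100% = clavulanate BLA inhibitor wells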). The conditions noted are these: CCF4 FRET ratio, at 4.98 µM, hits give high values.
Assay [22] in a line: BLA reporter readout interference – cell-based, fluorescence, artefact control for TLR9-MyD88 binding inhibitor project (AID 540251;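 active = mean inhibition above a 50% cutoff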;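 note: counterscreen of TLR9-MyD88 hits on CMV-driven BLA in CHO-K1 cells; 0% = DMSO alone and 100% = clavulanate blocking BLA; higher means less blue over green ratio so more BLA blockade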). The conditions noted are these: CHO-BLA cells, CCF4 FRET ratio, at 4.98 µM, hits give high values.
The nature of assay [23]: CHO cell viability loss – luminescence, single concentration, cytotoxicity control for TLR9-MyD88 binding inhibitor project (AID 588336; in the data active = inhibition above about 11%). The conditions noted are these: TLR9-MyD88 CHO cells cytotoxicity, at 4.98 µM, hits give high values.
For assay [24], the target named is Receptor-interacting serine/threonine-protein kinase 2 (Homo sapiens) (UniProt O43353). Nature of the assay: inhibitors of RIPK2 association with NOD2 – fluorescence, CHO cells, BLA complementation, triplicate, confirmation (AID 624370;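 active = mean inhibition across replicates above a set limit taken from the earlier primary screen, cut at about 21% in these data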;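 note: 0% = DMSO-only wells and the high end = clavulanate BLA-blocked wells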). The conditions noted are these: CCF4 FRET, at 4.98 µM, hits give high values.
A short description of assay [25]: BLA reporter readout interference – cell-based, CHO-K1 CMV-bla, CCF4 FRET, fluorescence, artefact control for NOD2-RIPK2 interaction inhibitor project, confirmation (AID 624371;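 active = mean inhibition above the low-control mean inhibition plus three low-control SD, cut at about 11% in these data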;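 note: 0% = DMSO only wells and 100% = clavulanate high control wells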). The conditions noted are these: CCF4 FRET ratio, counterscreen, at 4.98 µM, hits give high values.
A short description of assay [26]: reduced OD of T4-infected AddAB+ E. coli – absorbance, E. coli V3065, T4 phage, triplicate, AddAB inhibitor project, confirmation (AID 488942;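 active = mean inhibition above a set limit taken from the earlier primary screen, cut at about 13% in these data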;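 note: higher means less bacterial growth since AddAB block lets phage replicate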). The conditions noted are these: E. coli V3065 expressing H. pylori AddAB, at 11.9 µM, hits give high values, T4 phage with gene 2 nonsense mutations.
Assay [27] can be described thus: reduced OD of phage-infected RecBCD+ V66 E. coli – absorbance, mutant T4 phage, counter-screen for AddAB inhibitor project (AID 488955;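 active = mean inhibition above the mean of solvent-only control wells plus 3 SD, cut at about 4% in these data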;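 note: optical density read after an 18 h incubation at 37 °C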). The conditions noted are these: OD growth, at 11.9 µM, hits give high values.
Assay [28] can be described thus: bacterial growth inhibitors – absorbance, counter-screen for AddAB inhibitor project, confirmation (AID 488956; in the data active = inhibition above about 25%). The conditions noted are these: bacterial viability, absorbance (AddAB counterscreen); at 11.9 µM; hits give high values.

A number with no mark means an inactive call. Some of the results follow. Active and inactive are the calls of the source.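 Rule for the calls, unless noted: active = inhibition above the mean over all tested compounds plus 3 SD, which no compound reached; inactive = the rest.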

Chain of Nuclear receptor coactivator 1 (Homo sapiens) (Q15788 whole entry, looked up, the tested form may be a part): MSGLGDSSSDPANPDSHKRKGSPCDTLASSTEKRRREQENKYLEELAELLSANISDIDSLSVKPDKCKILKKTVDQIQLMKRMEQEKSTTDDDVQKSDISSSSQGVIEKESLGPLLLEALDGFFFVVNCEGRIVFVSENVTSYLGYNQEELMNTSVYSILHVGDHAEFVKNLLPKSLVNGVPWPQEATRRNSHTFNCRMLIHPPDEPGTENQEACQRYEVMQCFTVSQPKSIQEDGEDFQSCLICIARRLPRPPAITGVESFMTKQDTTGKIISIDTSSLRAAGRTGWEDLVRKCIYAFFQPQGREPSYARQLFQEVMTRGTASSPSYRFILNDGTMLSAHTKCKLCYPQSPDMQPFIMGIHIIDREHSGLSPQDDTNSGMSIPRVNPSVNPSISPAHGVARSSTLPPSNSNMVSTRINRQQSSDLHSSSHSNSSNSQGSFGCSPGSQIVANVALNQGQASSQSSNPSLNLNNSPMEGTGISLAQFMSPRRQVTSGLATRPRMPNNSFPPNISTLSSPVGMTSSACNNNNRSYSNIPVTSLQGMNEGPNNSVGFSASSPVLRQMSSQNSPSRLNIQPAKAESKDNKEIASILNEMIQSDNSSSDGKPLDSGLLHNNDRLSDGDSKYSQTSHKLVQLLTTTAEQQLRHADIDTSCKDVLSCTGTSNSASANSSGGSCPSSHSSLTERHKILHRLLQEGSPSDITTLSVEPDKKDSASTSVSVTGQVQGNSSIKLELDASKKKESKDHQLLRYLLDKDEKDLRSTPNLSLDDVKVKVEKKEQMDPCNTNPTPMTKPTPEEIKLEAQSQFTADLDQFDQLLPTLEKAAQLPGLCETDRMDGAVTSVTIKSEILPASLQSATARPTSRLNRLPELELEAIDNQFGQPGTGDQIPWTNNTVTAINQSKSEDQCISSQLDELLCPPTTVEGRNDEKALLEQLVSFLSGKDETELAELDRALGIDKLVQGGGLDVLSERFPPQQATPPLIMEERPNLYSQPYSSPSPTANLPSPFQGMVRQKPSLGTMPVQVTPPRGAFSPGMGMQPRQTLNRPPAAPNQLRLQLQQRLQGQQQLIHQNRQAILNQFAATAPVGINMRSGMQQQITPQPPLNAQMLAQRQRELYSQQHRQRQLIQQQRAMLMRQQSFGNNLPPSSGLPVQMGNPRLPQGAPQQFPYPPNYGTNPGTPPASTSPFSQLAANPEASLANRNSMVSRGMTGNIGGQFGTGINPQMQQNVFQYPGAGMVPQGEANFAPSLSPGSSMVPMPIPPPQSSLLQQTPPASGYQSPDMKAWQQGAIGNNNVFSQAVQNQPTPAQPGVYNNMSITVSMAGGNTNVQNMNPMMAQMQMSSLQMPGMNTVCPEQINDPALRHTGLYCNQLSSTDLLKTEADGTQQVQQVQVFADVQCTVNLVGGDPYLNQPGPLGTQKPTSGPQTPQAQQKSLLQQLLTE
Chain of Toll-like receptor 9 (Homo sapiens) (Q9NR96 whole entry, looked up): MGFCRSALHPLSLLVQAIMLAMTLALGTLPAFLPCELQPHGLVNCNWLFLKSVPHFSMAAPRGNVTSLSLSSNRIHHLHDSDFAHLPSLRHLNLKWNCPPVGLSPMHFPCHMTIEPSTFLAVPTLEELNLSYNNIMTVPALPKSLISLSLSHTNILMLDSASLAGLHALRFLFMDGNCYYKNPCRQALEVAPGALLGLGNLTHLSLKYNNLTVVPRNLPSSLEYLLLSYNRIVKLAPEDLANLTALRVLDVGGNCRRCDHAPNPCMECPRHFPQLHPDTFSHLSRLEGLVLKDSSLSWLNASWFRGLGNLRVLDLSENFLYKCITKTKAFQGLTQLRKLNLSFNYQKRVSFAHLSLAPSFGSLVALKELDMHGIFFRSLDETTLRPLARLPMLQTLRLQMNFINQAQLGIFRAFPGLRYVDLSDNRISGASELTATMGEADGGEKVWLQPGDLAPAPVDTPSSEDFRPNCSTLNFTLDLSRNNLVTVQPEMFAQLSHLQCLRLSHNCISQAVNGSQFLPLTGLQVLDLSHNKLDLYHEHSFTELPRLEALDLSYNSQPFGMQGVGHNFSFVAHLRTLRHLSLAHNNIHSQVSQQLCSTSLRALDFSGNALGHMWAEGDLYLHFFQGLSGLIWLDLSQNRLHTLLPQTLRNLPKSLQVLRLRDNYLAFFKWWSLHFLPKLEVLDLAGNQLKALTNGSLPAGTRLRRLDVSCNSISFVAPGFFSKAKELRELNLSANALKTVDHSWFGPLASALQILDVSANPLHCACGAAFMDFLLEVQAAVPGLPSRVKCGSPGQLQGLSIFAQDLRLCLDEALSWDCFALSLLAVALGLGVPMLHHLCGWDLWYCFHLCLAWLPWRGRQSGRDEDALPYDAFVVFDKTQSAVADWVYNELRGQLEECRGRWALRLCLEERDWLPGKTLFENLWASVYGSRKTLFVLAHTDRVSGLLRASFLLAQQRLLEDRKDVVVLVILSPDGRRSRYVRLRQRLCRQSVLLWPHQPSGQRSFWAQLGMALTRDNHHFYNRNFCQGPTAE
Chain of Steroidogenic factor 1 (Homo sapiens) (Q13285 whole entry, looked up, the tested form may be a part): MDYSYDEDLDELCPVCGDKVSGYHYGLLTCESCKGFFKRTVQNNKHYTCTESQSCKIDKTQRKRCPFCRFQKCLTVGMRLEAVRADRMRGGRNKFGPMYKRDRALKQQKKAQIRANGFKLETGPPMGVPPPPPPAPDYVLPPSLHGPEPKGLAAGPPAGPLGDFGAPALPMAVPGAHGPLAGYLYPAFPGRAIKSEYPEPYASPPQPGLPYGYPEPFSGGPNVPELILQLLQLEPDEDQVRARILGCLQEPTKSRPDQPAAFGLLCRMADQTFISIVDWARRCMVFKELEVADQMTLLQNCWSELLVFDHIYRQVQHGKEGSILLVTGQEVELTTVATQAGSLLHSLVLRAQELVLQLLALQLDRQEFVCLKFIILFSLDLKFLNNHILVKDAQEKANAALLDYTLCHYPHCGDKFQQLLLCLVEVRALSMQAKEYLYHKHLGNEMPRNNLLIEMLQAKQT
Chain of (Lyso)-N-acylphosphatidylethanolamine lipase (Mus musculus) (Q8VD66 whole entry, looked up): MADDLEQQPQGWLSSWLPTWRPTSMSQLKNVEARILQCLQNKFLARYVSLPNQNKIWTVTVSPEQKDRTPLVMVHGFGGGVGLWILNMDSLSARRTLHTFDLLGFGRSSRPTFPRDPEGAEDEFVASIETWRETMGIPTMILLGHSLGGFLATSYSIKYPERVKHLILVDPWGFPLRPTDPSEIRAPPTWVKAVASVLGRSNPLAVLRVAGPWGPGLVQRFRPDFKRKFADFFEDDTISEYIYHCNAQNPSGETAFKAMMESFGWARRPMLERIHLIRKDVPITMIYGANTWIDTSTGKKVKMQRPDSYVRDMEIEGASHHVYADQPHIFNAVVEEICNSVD
Chain of Nuclear receptor subfamily 5 group A member 2 (Homo sapiens) (O00482 whole entry, looked up): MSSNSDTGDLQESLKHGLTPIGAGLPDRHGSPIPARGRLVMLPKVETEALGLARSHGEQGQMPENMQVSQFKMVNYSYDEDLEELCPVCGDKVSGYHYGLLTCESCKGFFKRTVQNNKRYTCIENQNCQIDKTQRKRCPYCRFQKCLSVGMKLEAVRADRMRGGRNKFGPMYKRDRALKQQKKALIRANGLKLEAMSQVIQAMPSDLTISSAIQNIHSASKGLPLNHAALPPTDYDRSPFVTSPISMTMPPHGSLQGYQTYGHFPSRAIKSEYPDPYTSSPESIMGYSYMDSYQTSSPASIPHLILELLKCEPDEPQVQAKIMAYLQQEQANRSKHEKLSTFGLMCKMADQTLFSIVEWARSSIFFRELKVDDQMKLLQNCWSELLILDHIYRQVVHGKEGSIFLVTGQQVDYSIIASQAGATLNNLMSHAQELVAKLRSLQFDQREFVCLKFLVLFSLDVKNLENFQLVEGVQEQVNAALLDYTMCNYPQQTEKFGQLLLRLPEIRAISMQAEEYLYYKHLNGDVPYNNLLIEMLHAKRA
Chain of Receptor-interacting serine/threonine-protein kinase 2 (Homo sapiens) (O43353 whole entry, looked up): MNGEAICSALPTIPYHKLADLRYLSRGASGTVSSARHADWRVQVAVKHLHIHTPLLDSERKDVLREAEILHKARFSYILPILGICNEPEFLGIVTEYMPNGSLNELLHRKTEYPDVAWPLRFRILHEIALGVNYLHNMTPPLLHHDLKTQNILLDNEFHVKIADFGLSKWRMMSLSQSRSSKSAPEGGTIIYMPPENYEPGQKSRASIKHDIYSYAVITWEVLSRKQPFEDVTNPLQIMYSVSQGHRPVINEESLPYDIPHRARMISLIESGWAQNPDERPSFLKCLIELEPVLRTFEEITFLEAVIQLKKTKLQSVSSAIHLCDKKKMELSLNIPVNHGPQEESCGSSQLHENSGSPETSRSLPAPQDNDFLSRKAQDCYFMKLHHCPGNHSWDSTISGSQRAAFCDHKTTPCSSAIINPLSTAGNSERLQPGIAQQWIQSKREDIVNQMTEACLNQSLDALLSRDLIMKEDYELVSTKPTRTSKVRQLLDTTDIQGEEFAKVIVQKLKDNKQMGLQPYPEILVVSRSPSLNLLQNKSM

In general, inhibition refers to the change of the read-out against control, counted positive when it falls. Take `O=C1C=CC(=O)N1c1ccc(N2CCCCC2)cc1`: the inhibition in assay [1] is 17.5%; in [3], -8.48%; in assay [4], 5.47%. Besides, in assay [2], the activation is 1.69%.
For `COc1ccc2[nH]c3c(C)c4cc[n+](C)cc4c(C)c3c2c1`, the inhibition in assay [5] was 27.3%; in [6] it was 45% (active); in assay [7], 49.8% (active); in assay [8], 103% (active); in [9], 51.9% (active); in assay [10], 75% (active). The values for the inhibition in assay [3] and in [4] were -47.7% and 42.7% (active), respectively. Besides, in assay [2], the activation is 9.5% (active).
Take `O=C(NNC(=O)c1ccccc1O)c1ccccc1O`: the inhibition in [11] is 25.8% (active); in [12] it was 26.4% (active); in [13], 38.9% (active); in assay [14], 2.97%; in [15], 37.8% (active); in [3], -4.93%. The inhibition in [4] was 62.9% (active). The activation in assay [2] is 0.99%.
For the compound `COc1ccc2oc(-c3cccc(NC(=O)CSc4ccc(Cl)cc4)c3)nc2c1`, the activation (% of control) is 216% (active) in [16], 140% (active) in assay [17] and 100% in [18].
The corresponding values for `CCC(=O)NC(=Nc1nc2ccccc2s1)NC(=O)CC` are 216% (active), 138% (active) and 112% (active).
For the compound `OCCCN1c2ccccc2Nc2nnc(-c3ccccc3)cc21`, the activation (% of control) in [16] is 177% (active); in [17] it was 132%; in assay [18] it was 102%.
For `CC(=O)c1sc(N/N=C\c2ccc(C)cc2)nc1C` the same measures were 191% (active), 143% (active) and 107%.
For `Cn1nnc2cc(C(=O)NCCC3=CCCCC3)ccc21` the same measures were 171% (active), 117% and 119% (active).
`O=C1NC(=O)C2C1C(c1ccc([N+](=O)[O-])cc1)=NN2Cc1ccccc1` (centres undefined): the inhibition in [19] is 25.8% (active); in [20], 42.9% (active); in assay [21] it was 25.8% (active); in assay [22], 25.6%; in [23], 4.55%; in assay [24] it was 49.4% (active). Further, the inhibition in assay [25] is 51.9% (active).
Take `C=CC1=C(C(=O)O)N2C(=O)[C@@H](NC(=O)/C(=N/OCC(=O)O)c3csc(N)n3)[C@H]2SC1`: the inhibition in [26] is 102% (active); in assay [27], 100% (active); in [28], 101% (active); in [11], 100% (active); in assay [12], 101% (active); in assay [13], 101% (active). For the same compound, the inhibition was 6.41% in assay [14], 20% (active) in [15], -213% in assay [3] and 90.4% (active) in assay [4]. In addition, the activation in [2] is 42.3% (active).
On to `Cc1ccc(Cc2cnc(N)s2)o1`, for which the inhibition was 0.16% in [14], 2.57% in [15], -22.6% in assay [3] and 10.6% in [4]. In [2], the activation is 6.28%.
